This note sets out measurements from PubChem BioAssay (NCATS).

Values joined by “and” are separate entries in the source; they are usually repeats but may differ in a detail not shown here. Identical values can stand only once. Inconclusive results are not listed. Where a structure was tested more than once in an assay, its records may differ in their call. Unmarked numbers belong to inactive results. Active and inactive are the calls of the source. Unless noted, calls come from the whole dose curve; as a rule, active = well fitted curve in the direction sought with a large enough effect; inconclusive = small, poorly fitted or top-dose-only effect, or another doubt; inactive = no such curve, though single readings can be large; an effect the other way counts as inactive or inconclusive.

For assay [1], the target named is Cellular tumor antigen p53 (Homo sapiens) (UniProt P04637). In words: Primary qHTS for small molecule compounds that upregulate eGFP-tagged delta133p53alpha (in N-terminal) cells. (AID 2060322).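 For activation: series mostly up to about 56 µM; 0% = DMSO vehicle and 100% = reference activator.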 Note: nearly all actives have a fitted effect of over 75% in size. Note: potency is the fitted concentration of half-maximal effect. To be noted: NCI-H358 eGFP-delta133p53alpha fluorescence, 24 h; activation: active compounds read high. The method in brief:
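NCI-H358 cells pre-induced 24 h with 10 ng/ml doxycycline to express N-terminal eGFP-delta133p53alpha, then dosed 24 h at 37C without doxycycline; fixed, Hoechst-stained, GFP intensity by laser scanning cytometry, normalized to DMSO (0%) and 57.5 uM 5-azacytidine (100%).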

Assay [2] addresses Aldehyde dehydrogenase, mitochondrial (Homo sapiens) (UniProt P05091). Kind of assay: qHTS for Inhibitors of the Aldehyde Dehydrogenase Family (ALDH2) Primary screen (AID 2061308).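 Note: plate controls were vehicle for no effect and reference inhibitor for full effect; nearly all actives have a fitted effect of over 55% in size.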
The target of assay [3] is Retinaldehyde dehydrogenase 3 (Homo sapiens) (UniProt P47895). Kind of assay: qHTS for Inhibitors of the Aldehyde Dehydrogenase Family (ALDH1A3) Primary screen (AID 2061315).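 Note: plate controls were DMSO vehicle for no effect and reference inhibitor for full effect.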
The nature of assay [4]: BET inhibitor-based combinations targeting novel dependencies in MECOM-rearranged (r) AML: OCI-AML3 cell line (AID 2202232). Note: nearly all actives have a fitted effect of over 35% in size. Note: potency is the fitted concentration of half-maximal effect. To be noted: Potency: OCI-AML3 viability. The method in brief:
(§1)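 Here, 11-point titrations of each agent were applied to 500 seeded cells and incubated 48 hr; CellTiter-Glo signal, scaled against DMSO and empty wells, was integrated as AUC, then Z-scored within the individual line.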

Assay [5] is described as follows: BET inhibitor-based combinations targeting novel dependencies in MECOM-rearranged (r) AML: MV-4-11 cell line (AID 2202233). Note: potency is the fitted concentration of half-maximal effect; nearly all actives have a fitted effect of over 45% in size. A digest of the protocol:
(§2)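 Normalized to DMSO and empty-well controls, the luminescence data from CellTiter-Glo after 48 hr drug exposure were fitted across 11 concentrations. Reported metrics are area under the dose-response curve and its Z-transformed form.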

Assay [6] in a line: BET inhibitor-based combinations targeting novel dependencies in MECOM-rearranged (r) AML: HNT-34 cell line (AID 2202234). Note: nearly all actives have a fitted effect of over 35% in size. Note: potency is the fitted concentration of half-maximal effect. The method in brief: as §2
Assay [7] is described as follows: BET inhibitor-based combinations targeting novel dependencies in MECOM-rearranged (r) AML: UCSD-AML1 cell line (AID 2202235). Note: nearly all actives have a fitted effect of over 40% in size. Note: potency is the fitted concentration of half-maximal effect. The method in brief:
as §2

Assay [8] is described as follows: BET inhibitor-based combinations targeting novel dependencies in MECOM-rearranged (r) AML: AML-191 cell line (AID 2202236; note: nearly all actives have a fitted effect of over 35% in size; note: potency is the fitted concentration of half-maximal effect). A digest of the protocol: as §1
Assay [9] in a line: BET inhibitor-based combinations targeting novel dependencies in MECOM-rearranged (r) AML: AML-194 cell line (AID 2202237; note: nearly all actives have a fitted effect of over 40% in size; note: potency is the fitted concentration of half-maximal effect). A digest of the protocol:
as §1

Assay [10] addresses Aldehyde dehydrogenase, mitochondrial (Homo sapiens) (UniProt P05091). In words: qHTS for Inhibitors of the Aldehyde Dehydrogenase Family (ALDH2) Validation screens (AID 2061302; active = well fitted inhibition curve with a large enough effect; title and protocol of this record describe different tests;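 note: plate controls were DMSO vehicle for no effect and maximal DPI positive control response for full effect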). Background: In qHTS, concentration-response curves come from the screen itself.
The target in assay [11] is Retinaldehyde dehydrogenase 3 (Homo sapiens) (UniProt P47895). Kind of assay: qHTS for Inhibitors of the Aldehyde Dehydrogenase Family (ALDH1A3) Validation screen (AID 2061312). Note: % is set by controls: 0 for no effect and ±100 for the full control effect; nearly all actives have a fitted effect of over 45% in size.
Assay [12] deals with Aldehyde dehydrogenase, mitochondrial (Homo sapiens) (UniProt P05091). In words: qHTS for Inhibitors of the Aldehyde Dehydrogenase Family (ALDH2) Confirmatory screens (AID 2061303; active = well fitted inhibition curve with a large enough effect; title and protocol of this record describe different tests; note: % is set by controls: 0 for no effect and ±100 for the full control effect; nearly all actives have a fitted effect of over 45% in size).
The nature of assay [13]: qHTS for Inhibitors of the Aldehyde Dehydrogenase Family (ALDH1A2, ALDH1A3, ALDH2, ALDH3A1) (AID 2061307). Note: % is set by controls: 0 for no effect and ±100 for the full control effect; nearly all actives have a fitted effect of over 50% in size.
The target of assay [14] is Retinaldehyde dehydrogenase 3 (Homo sapiens) (UniProt P47895). Kind of assay: qHTS for Inhibitors of the Aldehyde Dehydrogenase Family (ALDH1A3) Confirmatory screens (AID 2061311). Note: % is set by controls: 0 for no effect and ±100 for the full control effect; nearly all actives have a fitted effect of over 60% in size.
Assay [15] deals with Retinal dehydrogenase 2 (Homo sapiens) (UniProt O94788). Kind of assay: qHTS for Inhibitors of the Aldehyde Dehydrogenase Family (ALDH1A2) Confirmation screens (AID 2061314). Note: % is set by controls: 0 for no effect and ±100 for the full control effect; nearly all actives have a fitted effect of over 65% in size.
For assay [16], the target named is Aldehyde dehydrogenase 1A1 (Homo sapiens) (UniProt P00352). Kind of assay: qHTS for Inhibitors of the Aldehyde Dehydrogenase Family (ALDH1A1) Confirmatory screens (AID 2061316). Note: % is set by controls: 0 for no effect and ±100 for the full control effect; nearly all actives have a fitted effect of over 65% in size.
Assay [17] can be described thus: BET inhibitor-based combinations targeting novel dependencies in MECOM-rearranged (r) AML: SET-2 cell line (AID 2202231). Note: potency is the fitted concentration of half-maximal effect; nearly all actives have a fitted effect of over 35% in size. The following applies: SET-2 AML cells viability, CellTiter-Glo luminescence, 48 h; viability: active compounds read low, concentration not given here. The method in brief: as §1
A general note: In ATP-based viability assays light output follows the ATP content of the culture.

Cellular tumor antigen p53 (Homo sapiens), sequence (P04637 whole entry, looked up): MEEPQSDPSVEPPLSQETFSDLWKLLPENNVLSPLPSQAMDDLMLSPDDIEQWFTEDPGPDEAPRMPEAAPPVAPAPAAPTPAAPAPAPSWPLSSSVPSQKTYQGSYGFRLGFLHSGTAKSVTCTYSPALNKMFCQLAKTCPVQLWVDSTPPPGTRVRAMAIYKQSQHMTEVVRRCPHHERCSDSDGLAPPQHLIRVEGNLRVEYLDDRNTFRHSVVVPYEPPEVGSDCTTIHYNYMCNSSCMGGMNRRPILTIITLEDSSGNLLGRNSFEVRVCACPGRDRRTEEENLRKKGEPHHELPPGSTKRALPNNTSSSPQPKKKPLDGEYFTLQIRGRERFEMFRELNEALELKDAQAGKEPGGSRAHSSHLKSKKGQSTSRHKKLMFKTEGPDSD

In the case of `COc1cc2c(Nc3ccc(Br)cc3F)ncnc2cc1OCC1CCN(C)CC1`, the Potency in [1] is 21.3 µM (active); in assay [4], 23.5 µM (active); in assay [5], 3.32 µM (active); in [6], 2.63 µM (active); in assay [7] it was 14.8 µM (active); in assay [8] it was 20.9 µM (active). Also, the Potency in assay [9] is 23.5 µM (active). Moreover, the activation in assay [1] is 0.071% and -8.47%. Moreover, the Potency entry in assay [2] and in [3] was “inactive” throughout.
For `CCCC(C(=O)OCCN(CC)CC)(c1ccccc1)c1ccccc1`, in assay [1], the Potency is 34.7 µM (active) and the activation is -51.2%. Besides, the Potency entry in assay [10] is “inactive”. In addition, the Potency entry in assay [11] is “inactive”.
Consider `Cc1nc2c(-c3cnc(N)nc3)nc(N3CCOCC3)nc2n1C(C)C`, for which the Potency is 9.66 µM (active) in assay [1], 0.296 µM (active) in [5] and 0.525 µM (active) in assay [6]. Also, in assay [1], the activation was 14.3%. Also, the Potency entry in assay [2] and in assay [3] was “inactive” in each case.
In the case of `c1ccc2c(CCNc3ccc(Nc4ccncc4)cc3)c[nH]c2c1`, the Potency was 30.6 µM (active) in assay [1]; 0.934 µM (active) in assay [5]; 2.95 µM (active) in [6]; 3.72 µM (active) in [7]; 3.32 µM (active) in assay [9]. The activation in assay [1] is -5.73%. The Potency result in assay [2], in assay [11] and in [3] was “inactive” in each case.
For the compound `CN(C)c1ccc(/C=C2\C(=O)Nc3ccccc32)cc1`, in assay [1], the Potency was 43.2 µM (active) and the activation is -19.4%. In addition, in assay [10], the Potency result is “inactive”. Besides, the Potency entry in [11] was “inactive”.
Turning to `O=C(Nc1ccc([N+](=O)[O-])cc1Cl)c1cc(Cl)ccc1O`, the Potency in [1] is 4.26 µM (active); in [4], 1.66 µM (active); in assay [5], 4.17 µM (active); in assay [6] it was 1.05 µM (active); in assay [7], 1.32 µM (active); in assay [8] it was 1.05 µM (active). In addition, the Potency in [9] was 1.48 µM (active). The activation in assay [1] was 122% and -83.1%. Also, the Potency entry in assay [10] is “inactive”.
For the compound `COCC(=O)O[C@]1(CCN(C)CCCc2nc3ccccc3[nH]2)CCc2cc(F)ccc2[C@@H]1C(C)C`, the Potency in assay [1] is 21.9 µM (active). Also, in assay [1], the activation was 29.4%. The Potency result in assay [10], in assay [12], in assay [13], in assay [14], in assay [15] and in [16] was “inactive” throughout.
For the compound `CCc1cccc(CC)c1NC(=O)N1Cc2[nH]nc(NC(=O)c3ccc(N4CCN(C)CC4)cc3)c2C1`, the Potency in assay [1] is 12.2 µM (active); in assay [5] it was 1.32 µM (active); in assay [6], 0.742 µM (active); in assay [7] it was 14.8 µM (active); in assay [8], 5.25 µM (active); in [9], 9.34 µM (active). The activation in assay [1] was 5.63%. For the same compound, the Potency result in assay [2] and in assay [3] was “inactive” in each case.
In the case of `COc1cc(N2CCC(N3CCN(C)CC3)CC2)ccc1Nc1ncc(Cl)c(Nc2ccccc2S(=O)(=O)C(C)C)n1`, the Potency in assay [1] is 30.1 µM (active); in [17], 18.6 µM (active); in assay [4] it was 2.63 µM (active); in [6], 16.6 µM (active); in assay [7], 2.95 µM (active); in [8], 10.5 µM (active). In addition, in assay [9], the Potency is 16.6 µM (active). In [1], the activation is 16.9%. Moreover, the Potency entry in assay [2] was “inactive”.
`Cc1cc(Nc2ncc(Cl)c(Nc3ccccc3S(=O)(=O)C(C)C)n2)c(OC(C)C)cc1C1CCNCC1`: the Potency in assay [1] is 7.57 µM (active); in assay [17] it was 23.5 µM (active); in assay [4] it was 9.34 µM (active); in assay [5], 4.68 µM (active); in assay [6] it was 6.61 µM (active); in assay [7], 10.5 µM (active). The Potency in assay [8] is 16.6 µM (active); in [9], 9.34 µM (active). Besides, the activation in [1] was 21.6%. For the same compound, the Potency result in [2] and in [3] was “inactive” in each case.
On to `Cc1cn(-c2cc(NC(=O)c3ccc(C)c(Nc4nccc(-c5cccnc5)n4)c3)cc(C(F)(F)F)c2)cn1`, for which the Potency in assay [1] is 30.1 µM (active); in assay [4], 1.18 µM (active); in assay [5], 1.86 µM (active); in assay [6] it was 0.0295 µM (active). For the same compound, the activation in [1] is 12.7%. Further, the Potency result in assay [2] and in assay [3] was “inactive” each time.
Turning to `CS(=O)(=O)c1cccc(CNc2nc(Nc3ccc4c(c3)CCC(=O)N4)ncc2C(F)(F)F)c1`, the Potency was 21.3 µM (active) in assay [1]; 16.6 µM (active) in assay [17]; 20.9 µM (active) in [4]; 0.209 µM (active) in assay [5]; 9.34 µM (active) in [6]; 10.5 µM (active) in [7]. For the same compound, the activation in assay [1] was -20.3% and 55.5%. The Potency result in [10], in assay [2], in [11] and in assay [3] was “inactive” each time.
For `CCNC(=O)Nc1ccc2ncc(Nc3ccc(C)cc3)nc2n1`, in assay [1], the Potency was 30.1 µM (active) and the activation was -1.61%. Moreover, the Potency result in [2] is “inactive”. The Potency entry in assay [3] is “inactive”.
For the compound `CCCNC(=O)Nc1ccc(Oc2ncnc3cc(OC)c(OC)cc23)cc1Cl`, the Potency in assay [1] is 26.9 µM (active). Besides, the activation in assay [1] is 17.1%. Besides, the Potency entry in assay [2], in [3], in [4], in assay [6], in assay [7] and in [8] was “inactive” in each case. For the same compound, the Potency result in assay [9] was “inactive”.
`COc1cc(N2CCC(O)CC2)ccc1Nc1cc(Nc2ccccc2S(=O)(=O)C(C)C)c2cc[nH]c2n1`: the Potency in assay [1] is 16.6 µM (active); in assay [4] it was 18.6 µM (active); in [5], 18.6 µM (active); in assay [6] it was 18.6 µM (active); in [7], 26.3 µM (active). For the same compound, the activation in [1] is -59.5%. Further, the Potency entry in [2] was “inactive”.
Regarding `CS(=O)c1ccc(-c2nc(-c3ccc(F)cc3)c(-c3ccncc3)[nH]2)cc1` (centres undefined), in assay [1], the Potency is 49.8 µM (active). Besides, the activation in [1] was -3.57%. Moreover, the Potency entry in assay [2], in assay [3], in assay [4], in assay [8] and in assay [9] was “inactive” throughout.
On to `O=C1Cc2cc(CCN3CCN(c4nsc5ccccc45)CC3)c(Cl)cc2N1`, for which the Potency in assay [1] was 27.6 µM (active). Besides, the activation in [1] was -69%. The Potency result in assay [10], in [2] and in [3] was “inactive” in each case.
